According to PubChem BioAssay AID493005 (National Center for Advancing Translational Sciences (NCATS), 2010):
Hit rate of the full screen: of about 340,000 compounds, fewer than 10 were called active. Calls follow the shape of the dose curve; as a rule, active = well fitted inhibition curve with a large enough effect in the main read-out, with a control signal flat (not every such curve was filed as active); inconclusive = small, poorly fitted or top-dose-only effect, or effect the other way, or a change in a side signal; inactive = no such curve, though single readings can be large or run the other way. The list is a sample of the results.

biological target: Tumor susceptibility gene 101 protein (Homo sapiens) (UniProt Q99816); assay: qHTS Assay for Iinhibitors of HIV-1 Budding by Blocking the Interaction of PTAP/TSG101; conditions: Fluorescence polarization, FITC-PTAP peptide / Tsg101 binding; series mostly up to 115 µM
Text: NIH Molecular Libraries Probe Production Network [MLPCN] NIH Chemical Genomics Center [NCGC] MLPCN Grant: 1 R03 MH087464-01A1 PI Name: Dr. Eric Freed, NCI NCGC Assay Overview: Stages of the HIV-1 replication cycle, specifically virus assembly and release, provide underexploited targets for the development of novel antiviral inhibitors. The late stages of HIV-1 replication are mediated by the Gag precursor protein, Pr55Gag. Expression of Pr55Gag is both necessary and sufficient for the production of virus-like particles from Gag-expressing cells. The Gag protein hijacks key host proteins involved in endocytic machinery of the host cell to promote endosomal processing and viral budding. The budding process requires a direct interaction between a […] (PTAP) motif in the p6 domain of Gag and the cellular endosomal sorting protein known as Tsg101. In this way, the Gag PTAP motif promotes the host cells to recruit viral particles to the plasma membrane where the new viral particles are released, effectively turning the host cells into viral factories. A fluorescence anisotropy assay has been developed to quantitatively measure the PTAP-Tsg101 interaction which can be used to screen for inhibitors of this interaction.
NCGC Assay Protocol Summary: Two uL of the Tsg101 binding domain in buffer (10 mM HEPES pH 7.5; 0.15 M NaCl, 0.01% Tween 20; 3 mM EDTA;0.1 mM TCEP) was dispensed into Greiner black MB 1536-well plates (final concentration 10 uM). Then, 23 nL of compounds or DMSO were delivered to each well using a pin tool. Finally, 2 uL of a FITC-labeled peptide containing the PTAP motif (1) in the same buffer was dispensed (50 nM final concentration) and the binding was allowed to proceed for 20 min. at r.t. Fluorescent polarization was determined using FITC excitation and polarized emission filters on a Perkin Elmer Viewlux. Keywords: Tsg101, PTAP, Gag, HIV, fluorescent polarization, MLSMR, MLPCN, NIH Roadmap, qHTS, NCGC

Sequence of Tumor susceptibility gene 101 protein (Homo sapiens) (Q99816 whole entry, looked up): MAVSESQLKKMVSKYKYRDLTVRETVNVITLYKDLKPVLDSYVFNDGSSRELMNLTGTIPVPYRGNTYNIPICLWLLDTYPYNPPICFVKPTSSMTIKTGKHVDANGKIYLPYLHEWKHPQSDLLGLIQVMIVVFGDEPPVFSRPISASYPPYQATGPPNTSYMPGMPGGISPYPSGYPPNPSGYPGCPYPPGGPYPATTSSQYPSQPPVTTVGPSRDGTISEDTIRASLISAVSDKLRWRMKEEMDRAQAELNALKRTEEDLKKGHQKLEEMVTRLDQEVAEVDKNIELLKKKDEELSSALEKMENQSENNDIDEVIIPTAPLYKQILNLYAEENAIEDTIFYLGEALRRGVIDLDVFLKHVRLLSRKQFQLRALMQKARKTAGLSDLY

outcome, inactive:
Cc1nc2ccc(N)nc2nc1C
C/C(=N\NC(=O)OC(C)(C)C)c1ccc[nH]1
O=C(CCN1C(=O)[C@H]2CC=CC[C@H]2C1=O)NCc1nc(-c2ccccc2)no1
CCc1nnc(NC(=O)CSc2nnc(COc3ccc(C#N)cc3)n2-c2ccccc2)s1
CCN(CCn1cccn1)Cc1cn[nH]c1-c1ccc(OC)cc1F
CC1CN(Cc2nc3c(c(=O)n(C)c(=O)n3C)n2Cc2cccc(Cl)c2)CC(C)O1 (stereo not given)
O=C(c1ccc(C(F)(F)F)cc1)C1CCCN(C(=O)c2csnn2)C1 (stereo not given)
CN1CCC(N(C)C(=O)c2ccc(Cl)c(S(=O)(=O)Nc3ccc(Cl)cc3)c2)CC1
O=C(C[C@H]1C/C=C\C[C@@H](NC(=O)OCC2c3ccccc3-c3ccccc32)C(=O)O[C@@H](c2ccccc2)CNC1=O)N[C@H](CO)Cc1ccccc1
COc1cc(/C=C/c2ccc(/C=C/c3cc(OC)c(OC)c(OC)c3)cc2)cc(OC)c1OC
CCOC(=O)c1ccc2[nH]c3c(c2c1)CCCC3NC=O (stereo not given)
CCN1CCN(C(=O)Cn2nc(C)n3c(cc4c(OC)cccc43)c2=O)CC1
O=C(NCc1nnc(SCC(=O)N2CCC(Cc3ccccc3)CC2)o1)c1ccco1
CCN(CC)S(=O)(=O)c1ccc2[nH]c(=O)cc(C(=O)N(C)C3CCS(=O)(=O)C3)c2c1 (stereo not given)
O=C(C1CCCO1)N(c1ccc(F)cc1)C1C=CS(=O)(=O)C1 (stereo not given)
O=C(NCc1ccccc1)c1cccc(NC(=O)C2CCCCC2)c1
c1ccc(-c2nccc(-c3ccc(-n4cnc5ccccc54)cc3)n2)nc1
CCC(C)Sc1nc(C)nc2c1c(=O)n(C)c(=O)n2C (stereo not given)
CCN(CC)C(=O)CSc1nc2ccccc2n1CC(=O)N1CCN(c2ccccc2OC)CC1
CCOc1ccccc1NC(=S)C(=C([O-])c1ccc2c(c1)OCCO2)[n+]1ccc(CC)cc1
O=C(CSc1nnc(-c2cccs2)n1Cc1ccco1)c1ccc2c(c1)OCO2
COC(=O)c1ccc(NC(=O)CSc2nncc3ccc(OC)c(OC)c23)cc1
Cc1noc(C)c1C(=O)NCCc1ccc(S(N)(=O)=O)cc1
O=C(CN1CCN(c2ccc(O)cc2)CC1)Nc1ccc(-c2ccccc2)cc1
CCN(C(=O)COC(=O)c1c(C)nn(-c2ccccc2)c1Cl)c1c(N)n(Cc2ccccc2)c(=O)[nH]c1=O
COc1cccc(-c2nn(-c3ccccc3)cc2/C=C(\C#N)C(=O)NCCCn2ccnc2)c1
Nc1c(-c2cccc(Cl)c2)cnn1-c1cccc([N+](=O)[O-])c1
COc1ccc(CN2C(=O)CC(Cc3ccc(C)cc3)C2=O)cc1OC (stereo not given)
C/C(=N\N=C(N)N)c1ccc(Cl)cc1
CC(C)Oc1ccc(C2NC(=O)NC2=O)cc1 (stereo not given)
COC(=O)C1(S(=O)(=O)C2(C(=O)OC)CCCC2)CCCC1
C=CCOC(=O)C1=C(C)N=C2SCCC(=O)N2C1/C=C/c1ccccc1OC (stereo not given)
Cc1ccc(N(C(=O)CC2NC(=O)NC2=O)C2(C(=O)NC3CCCC3)CCCCC2)cc1 (stereo not given)
O=S(=O)(NCCS(=O)(=O)N1CCN(c2ccccc2)CC1)c1ccc(F)cc1
Fc1ccc(-n2c(Cc3ccccc3)nnc2SCc2nc(-c3ccc(Cl)cc3)no2)cc1
N/C(=N\OC(=O)CCc1ccccc1)c1ccc(Cl)cc1
O=C(CN1CCN(Cc2ccccc2)CC1)NC(c1ccccc1)c1ccccc1
O=C(O)c1[nH]c2ccccc2c1C(c1cccc(O)c1)c1c(C(=O)O)[nH]c2ccccc12
COCCCNCC(=O)Nc1sc(C)c(C)c1C(=O)OC
CCn1c(SCC(=O)NC2=NCCS2)nnc1C(C)NC(=O)c1ccccc1F (stereo not given)
Cc1ncc([N+](=O)[O-])n1CCOC(=O)c1ccc(Br)cc1
CC(C)(C)C(=O)Nc1cccc(-c2ccc[nH]2)n1
O=C(C/C(=N\NC(=O)c1ccccc1Br)C(F)(F)F)c1cccs1
COC(=O)[C@@]12CCCN1[C@H](c1ccc(-c3ccc(F)cc3)c(OC)c1)[C@H]1C(=O)N(C)C(=O)[C@H]12
C=C1c2c(Cl)ccc(O)c2C(O)=C2C(=O)[C@]3(O)C(O)=C(C(N)=O)C(=O)[C@@H](N(C)C)[C@@H]3[C@@H](O)C12 (stereo not given in full)
Cc1ccc(C)c(OCCC(=O)OCC(=O)NC(=O)NCc2ccccc2)c1
COc1ccc(NC(=O)CSc2ccc(-c3ccco3)nn2)c(OC)c1
COC(=O)[C@]1(C)CCC[C@@]2(C)C3CC[C@]4(OC(C)=O)C[C@@]3(CCC21)CC4=NO (stereo not given in full)
COc1ccc(C(=O)CCc2ccccc2O)c(OC)c1
Cc1ccc(CNC(=O)CCC(=O)N2CC(C)Sc3ccccc32)cc1 (stereo not given)
Cc1cc(C)cc(NC(=O)N2CCC(NC(=O)c3ccc(F)cc3)CC2)c1
Cc1ccc(CCCOC(=O)C[N+]2(C)CCCCC2)cc1
Cc1noc(C)c1S(=O)(=O)N1CCCC(C(=O)Nc2nccs2)C1 (stereo not given)
CCCCNC1(C#N)CCN(Cc2ccccc2)CC1
O=C(NNC(=S)NCCCN1CCOCC1)c1ccncc1
CCOc1cc(CN2CCCC(CO)(Cc3ccc(F)cc3F)C2)ccc1OC (stereo not given)
Cc1ccc2c(C)c(C(=O)N(C)CCC3CCCCO3)oc2c1C (stereo not given)
CN(C)C(=O)c1ccc2c(c1)C1C3CCC(C3)C1C(c1ccccc1)N2 (stereo not given)
O=C(CCC1CCCC1)N=C1SC2CS(=O)(=O)CC2N1Cc1ccccc1 (stereo not given)
Cc1ccc(CN(N=Nc2nonc2N)c2nonc2N)c(C)c1
Cc1ccc(C(=O)O)cc1N1C(=O)CCCC1=O
Cc1ccc(CN2CCN(c3ccccc3Cl)CC2)o1
CCCC(=O)Nc1nnc(CC(=O)OCC)s1
COc1ccc(CCNCc2c(-c3ccccc3)n(C)c3ccccc23)cc1
COc1ccc(F)cc1S(=O)(=O)N1CCCCC1
